High-throughput results deposited in PubChem by several laboratories.
HTR1E agonist: agonists of human 5-HT1E serotonin receptor | P28566 | hit rate 0.69% among 65,000 | CHO 5-HT1E Ga15 NFAT-bla reporter, FRET; 0% DMSO wells, 100% control agonist wells | activation, % at 6 µM;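 active means activation above a set limit, the screen-wide mean activation plus 3 SD, cut at about 8.5% in these data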
5HT1a ag: agonists of human 5-HT1a serotonin receptor; hit rate 0.56% among 65,000; activation, % at 10 µM; CHO 5-HT1a Ga15 NFAT-bla reporter, FRET ratio; 0% basal, 100% maximal reference agonist; AID 567; P08908;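 active means activation above the screen-wide mean activation plus 3 SD, cut at about 19% in these data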
5-HT1A blocker: blocks the human serotonin 5-HT1a receptor | P08908 | CHO 5-HT1a Ga15 NFAT-bla reporter, antagonist mode | inhibition, % at 10 µM | hit rate 0.68% among 62,000;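 active means inhibition above the mean of all tested compounds plus 3 SD, cut at about 43% in these data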;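 further: receptor stimulated by 5-CT agonist at 100 nM near EC80; beta-lactamase reporter measured by ratiometric fluorescence of a cleavable substrate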
HTR1E antagonist: antagonists of human 5-HT1E serotonin receptor; P28566; inhibition, % at 6 µM; AID 571; hit rate 0.99% among 65,000; CHO 5-HT1E Ga15 NFAT-bla reporter, FRET, antagonist;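 active means inhibition above a set limit, the mean inhibition across every tested compound plus 3 SD, cut at about 29% in these data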;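 further: signal is the 460 over 535 nm emission ratio of beta-lactamase substrate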
Her2 expr inh: lowers expression of human Her2 kinase; HER2 level % of control, % at 10 µM; SKBR-3 HER2 protein level, AlphaScreen, 18-24 h; active compounds read low; P04626; hit rate 0.69% among 65,000;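 active means HER2 level under 5% of the carrier-only control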;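 further: lower value means stronger loss of Her2 protein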
Large screens that a line does not name were inactive. Only some compounds are listed: those with a hit (about 3% of all), similar ones and a draw of the others.

COc1ccccc1N1CCN(c2nc(N)c(C#N)c(CC#N)c2C#N)CC1	none
CCOC(=O)c1ccc2c(c1)nc(SCc1cn3ccsc3n1)n2CC	none
O=C(c1coc(=O)c2ccccc12)N1CCN(Cc2ccccc2)CC1	none
CC1=C(C)C(=O)NC(Nc2nc(C)c3cc(C)cc(C)c3n2)N1 (configuration not stated)	Her2 expr inh -14
COCCOC(=O)C1=C(C)Nc2nc(C)nn2C1c1ccc(F)cc1 (configuration not stated)	5HT1a ag 30.5
COCCn1c(SCC(=O)N2CCN(c3ccccc3)CC2)nc2c(c1=O)SC(C)C2 (configuration not stated)	none
Fc1ccc2c(Cl)c(-c3nnc(-c4cccs4)o3)sc2c1	none
CC1CN=C(N(C(=O)Nc2ccccc2)c2ccc(S(=O)(=O)N3CCOCC3)cc2)S1 (configuration not stated)	Her2 expr inh 1.3
O=C(c1cc2c(s1)CCCC2)N1CCN(Cc2ccc3c(c2)OCO3)CC1	none
CC1=CC(C)(C)Nc2ccc(OC(=O)c3cccnc3)cc21	HTR1E antagonist 30
O=C1CCCC2=C1C(c1ccccc1)CC(=O)N2c1ccccc1 (configuration not stated)	none
CC(=O)C1=C(C)NC(SCC(=O)c2ccc(Cl)c(Cl)c2)=C(C#N)C1c1ccco1 (configuration not stated)	none
Cc1cc(NC(=O)C23CCC(C)(c4nc5cc(Cl)c(Cl)cc5nc42)C3(C)C)no1 (configuration not stated)	none
Cc1c(C(=O)NCCN2CCOCC2)oc2ccc(S(=O)(=O)N3CCCCCC3)cc12	Her2 expr inh -22
COc1ccc2nc(SCC(N)=O)[nH]c2c1	none
CN=c1sc2ccccc2n1CC(O)COCc1ccco1 (configuration not stated)	HTR1E agonist 36 (no result: 5-HT1A blocker)
COc1ccccc1Cn1c2nc3ccccc3nc2c2c(=O)n(CC(C)C)cnc21	none (no result: 5-HT1A blocker)
CC(=O)Oc1ccc2cc(-c3nc4ccccc4n3C)c(=O)oc2c1	HTR1E agonist 21, 5HT1a ag 89, HTR1E antagonist 33
c1ccc(CCn2nnnc2C(c2cccnc2)N2CCN(c3ccccc3)CC2)cc1 (configuration not stated)	HTR1E agonist 9.9
N#Cc1nc(COc2ccc(F)cc2)oc1N1CCC(Cc2ccccc2)CC1	5-HT1A blocker 56.0
COc1ccc(OC)c2[nH]c(=O)c(CCNC(=O)C3CCCCC3)cc12	none
CCCN=Cc1sc2ccc(OCC)cc2c1O	HTR1E agonist 35
CC(=O)C1=C(C)NC(SCC(=O)c2cc(Cl)ccc2Cl)=C(C#N)C1c1ccco1 (configuration not stated)	HTR1E antagonist 31.2
CC(C)Cn1nc(NS(=O)(=O)c2ccccc2)c2cc3ccccc3nc21	none
O=C(Cc1ccc(-n2cccc2)cc1)NCc1cccs1	HTR1E antagonist 51
O=C(O)c1cccnc1SCC(=O)N1CCCCCC1	none
O=C1c2ccccc2C(Nc2ccc(S(=O)(=O)N3CCCCCC3)cc2)N1Cc1ccco1 (configuration not stated)	5HT1a ag 44
O=C1N2c3ccccc3CCc3cccc(c32)C1(O)C(F)(F)F (configuration not stated)	HTR1E antagonist 29
O=C1N(CN2CCC3(CC2)OCCO3)c2ccccc2C12OCCCO2	none
Cc1nc2nc(-c3cccs3)cn2nc1C	HTR1E antagonist 39
Cc1oc(-c2ccc(Cl)cc2)nc1CN1CCC(C(=O)N2CCc3ccccc3C2)CC1	5HT1a ag 32
COC(=O)C1=C(N)Oc2cc(C)oc(=O)c2C1c1ccncc1 (configuration not stated)	none (no result: 5-HT1A blocker)
CCCCCn1c(SCC#N)nc2cc(C(=O)NC3CCCCC3)ccc2c1=O	Her2 expr inh -20
O=C(NCCC1=CCCCC1)C1COc2ccccc2O1 (configuration not stated)	none
COc1ccc(-c2noc(CSc3nnc(CCc4ccccc4)n3-c3ccccc3)n2)cc1OC	5-HT1A blocker 43
Fc1ccc(N2CCN(C(c3cccs3)c3nnnn3CCc3ccccc3)CC2)cc1 (configuration not stated)	none
Cc1nn2c(-c3ccncc3)nnc2c2ccccc12	none
COC(=O)Nc1nc2ccc(C(=O)c3ccccc3)cc2[nH]1	HTR1E antagonist 75 (no result: 5-HT1A blocker)
CCCn1c(=N)n(CC(O)COc2cccc(C)c2)c2ccccc21 (configuration not stated)	none
CCOCCCNC(=O)C1CCCN1C(=O)NC1CCCCC1 (configuration not stated)	none
